A short description of assay [1]: Quantitative High-Throughput drug screen in 47 multiple myeloma cell lines against the NCATS MIPE library collection: Delta47_JCRB cell viability assay (AID 1918925; further: nearly all actives have a fitted effect of over 45% in size; further: potency means the concentration at half of the fitted maximal effect). Summed up: (§1)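 CellTiter-Glo luminescence (ATP) after 48 h compound exposure, 37C/5% CO2; 500 cells/well; MIPE 4.0 approved/investigational drugs pinned in; DMSO = 100%, media only = 0% viability.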
Assay [2] can be described thus: Quantitative High-Throughput drug screen in 47 multiple myeloma cell lines against the NCATS MIPE library collection: EJM_DSMZ cell viability assay (AID 1918926; further: nearly all actives have a fitted effect of over 30% in size; further: potency means the concentration at half of the fitted maximal effect). Summed up: as §1
Assay [3] is described as follows: Quantitative High-Throughput drug screen in 47 multiple myeloma cell lines against the NCATS MIPE library collection: AMO1_DSMZ cell viability assay (AID 1918927; further: nearly all actives have a fitted effect of over 30% in size; further: potency means the concentration at half of the fitted maximal effect). Summed up:
as §1

Assay [4] can be described thus: Quantitative High-Throughput drug screen in 47 multiple myeloma cell lines against the NCATS MIPE library collection: ARP1_JJKsccF8 cell viability assay (AID 1918928; further: nearly all actives have a fitted effect of over 40% in size; further: potency means the concentration at half of the fitted maximal effect). A digest of the protocol: (§2)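 500 cells/well; MIPE 4.0 library pinned in; 48 h, 37 °C, 5% CO2; CellTiter-Glo ATP luminescence. Controls: DMSO = 100% viability, medium only = 0%.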
Assay [5] is described as follows: Quantitative High-Throughput drug screen in 47 multiple myeloma cell lines against the NCATS MIPE library collection: ARD_JJKsccE7 cell viability assay (AID 1918929; further: potency means the concentration at half of the fitted maximal effect). A digest of the protocol: as §1
Assay [6] in a line: Quantitative High-Throughput drug screen in 47 multiple myeloma cell lines against the NCATS MIPE library collection: Karpas620_DSMZ cell viability assay (AID 1918959). Further: nearly all actives have a fitted effect of over 30% in size. Further: potency means the concentration at half of the fitted maximal effect. A digest of the protocol:
(§3)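 Myeloma cells (500 per well) were exposed to MIPE 4.0 compounds by pin transfer and incubated 48 hours at 37C, 5% CO2. Viability was read as ATP by CellTiter-Glo luminescence, normalised to DMSO (100%) and media-only (0%) wells.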

Assay [7] is described as follows: Quantitative High-Throughput drug screen in 47 multiple myeloma cell lines against the NCATS MIPE library collection: KMM1_JCRB cell viability assay (AID 1918960). Further: nearly all actives have a fitted effect of over 30% in size. Further: potency means the concentration at half of the fitted maximal effect. Summed up:
as §2

A short description of assay [8]: Quantitative High-Throughput drug screen in 47 multiple myeloma cell lines against the NCATS MIPE library collection: JIM3_ECACC cell viability assay (AID 1918963; further: nearly all actives have a fitted effect of over 35% in size; further: potency means the concentration at half of the fitted maximal effect). Summed up:
as §3

Assay [9] can be described thus: Quantitative High-Throughput drug screen in 47 multiple myeloma cell lines against the NCATS MIPE library collection: JIM1_ECACC cell viability assay (AID 1918964; further: potency means the concentration at half of the fitted maximal effect). A digest of the protocol: as §1
A short description of assay [10]: Quantitative High-Throughput drug screen in 47 multiple myeloma cell lines against the NCATS MIPE library collection: H1112_PLB cell viability assay (AID 1918967; further: nearly all actives have a fitted effect of over 30% in size; further: potency means the concentration at half of the fitted maximal effect). A digest of the protocol: as §1
Assay [11] can be described thus: Quantitative High-Throughput drug screen in 47 multiple myeloma cell lines against the NCATS MIPE library collection: Karpas25_ECACC cell viability assay (AID 1918968; further: nearly all actives have a fitted effect of over 35% in size; further: potency means the concentration at half of the fitted maximal effect). A digest of the protocol:
as §1

Assay [12] is described as follows: Quantitative High-Throughput drug screen in 47 multiple myeloma cell lines against the NCATS MIPE library collection: KMS27_JCRB cell viability assay (AID 1918970). Further: nearly all actives have a fitted effect of over 30% in size. Further: potency means the concentration at half of the fitted maximal effect. A digest of the protocol:
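Each line is seeded at 500 cells per well and treated with library compounds for 48 hours under 37 °C, 5% CO2. CellTiter-Glo is then added for 5 min at room temperature before median relative luminescence is recorded.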

Assay [13] is described as follows: Quantitative High-Throughput drug screen in 47 multiple myeloma cell lines against the NCATS MIPE library collection: INA6_PLB cell viability assay (AID 1918965; further: nearly all actives have a fitted effect of over 55% in size; further: potency means the concentration at half of the fitted maximal effect). A digest of the protocol: (§4)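 CellTiter-Glo ATP luminescence gave viability after 48 h compound treatment at 37C of 500 multiple myeloma cells per well. Normalisation used DMSO-only wells as 100% and media-only wells as 0% viability; primary qHTS of approved and investigational drugs.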

Assay [14] in a line: Quantitative High-Throughput drug screen in 47 multiple myeloma cell lines against the NCATS MIPE library collection: FR4_PLB cell viability assay (AID 1918924; further: nearly all actives have a fitted effect of over 35% in size). Summed up:
as §3

A short description of assay [15]: Quantitative High-Throughput drug screen in 47 multiple myeloma cell lines against the NCATS MIPE library collection: JJN3_DSMZ cell viability assay (AID 1918966; further: nearly all actives have a fitted effect of over 50% in size; further: potency means the concentration at half of the fitted maximal effect). A digest of the protocol:
as §1

Assay [16] is described as follows: Quantitative High-Throughput drug screen in 47 multiple myeloma cell lines against the NCATS MIPE library collection: KHM11_PLB cell viability assay (AID 1918962). Further: nearly all actives have a fitted effect of over 35% in size. A digest of the protocol: as §3
The nature of assay [17]: Quantitative High-Throughput drug screen in 47 multiple myeloma cell lines against the NCATS MIPE library collection: Karpas417_ECACC cell viability assay (AID 1918961). The conditions noted are these: Karpas417 myeloma viability, CellTiter-Glo ATP luminescence, 48 h; viability (% of DMSO): at 45.8 µM (top of the series). Summed up: as §4
(In general: In ATP-based viability assays light output follows the ATP content of the culture.)

Records with an inconclusive call do not appear. Calls of active or inactive are those of the source. The call rests on the fitted dose curve; in most records, active means well fitted curve in the direction sought with a large enough effect; inconclusive means small, poorly fitted or top-dose-only effect, or another doubt; inactive means no such curve, though single readings can be large; an effect the other way counts as inactive or inconclusive.

These results are taken from PubChem BioAssay (NCATS).

In the case of `C[C@H](NC(=O)C(=O)Nc1ccccc1C(C)(C)C)C(=O)N[C@@H](CC(=O)O)C(=O)COc1c(F)c(F)cc(F)c1F`, the Potency entry in [1], in assay [2], in assay [8] and in [10] was “inactive” in each case. Moreover, the Potency in assay [3] was 4.69 µM (active); in assay [4] it was 14.8 µM (active); in assay [5], 1.18 µM (active); in assay [6], 2.64 µM (active); in assay [7], 1.66 µM (active); in assay [9], 4.18 µM (active). The figures for the Potency in [11] and in [12] were 20.9 µM (active) and 3.32 µM (active), respectively.
Regarding `Cc1cc(OCCCc2c(C(=O)O)n(Cc3cccnc3)c3c(-c4c(COc5ccc(N6CCN([S+](C)(=O)[O-])CC6)cc5)nn(C)c4C)cccc23)cc(C)c1Cl`, the Potency in [1] is 18.7 µM (active); in [7], 9.35 µM (active); in assay [13] it was 18.7 µM (active); in [11], 20.9 µM (active). Also, the Potency entry in assay [3], in [5], in [6] and in assay [12] was “inactive” each time.
As to `COc1cc(O)c2c(c1)C(=O)c1cc(C)cc(O)c1C2=O`, the Potency entry in assay [1], in [2], in assay [4], in assay [5], in assay [7] and in assay [10] was “inactive” each time. Also, the Potency result in [11] and in assay [12] was “inactive” in each case.
With `COc1ccc(Cc2nccc3cc(OC)c(OC)cc23)cc1OC`, the Potency entry in assay [14] is “inactive”. The Potency in assay [9] and in assay [15] was 16.6 µM (active) throughout.
For the compound `Cc1ccc([C@@H]2O[C@H](CO)[C@@H](O)[C@H](O)[C@@H]2O)cc1Cc1ccc(-c2ccc(F)cc2)s1`, the Potency is 20.9 µM (active) in [1]; 18.7 µM (active) in [3]; 20.9 µM (active) in assay [5]; 16.6 µM (active) in assay [7]; 23.5 µM (active) in [12]. In addition, in [10], the Potency result was “inactive”.
As for `c1cc(-c2sc(-c3ccncc3)c(-c3ccncc3)c2-c2ccncc2)ccn1`, the Potency entry in assay [4] and in assay [6] was “inactive” each time. The Potency in assay [13] is 18.7 µM (active); in assay [12], 3.32 µM (active).
`CC(=NNC(=S)N1CCC1)c1ccccn1`: the Potency entry in assay [2], in assay [8], in [13], in assay [10] and in [11] was “inactive” in each case. Also, the Potency in assay [3], in [5] and in assay [12] was 0.001 µM (active) each time.
Take `CC(C)C[C@H](CC(=O)O)C(=O)N[C@@H](Cc1c[nH]c2ccccc12)C(=O)N[C@@H](C)c1ccccc1`: the Potency result in [2], in assay [3], in assay [4], in assay [6], in assay [7] and in [8] was “inactive” throughout. For the same compound, the Potency entry in assay [15], in [10] and in assay [11] was “inactive” each time.
As to `Cc1c[nH]c(C=C2C(=O)Nc3ccccc32)c1CCC(=O)O`, the Potency result in assay [1] and in assay [6] was “inactive” throughout. For the same compound, the Potency in assay [7] was 18.7 µM (active).
On to `CO[C@H]1C[C@@H]2CC[C@@H](C)[C@@](O)(O2)C(=O)C(=O)N2CCCC[C@@H]2C(=O)O[C@H]([C@H](C)C[C@@H]2CC[C@H](OC(=O)C(C)(CO)CO)[C@H](OC)C2)CC(=O)[C@H](C)C=C(C)[C@@H](O)[C@@H](OC)C(=O)[C@H](C)C[C@H](C)C=CC=CC=C1C`, for which the Potency is 9.35 µM (active) in [6], 20.9 µM (active) in assay [8] and 13.2 µM (active) in assay [11].
Take `O=C(O)c1ccc(-c2c[nH]c3ncc(-c4ccccc4)cc23)cc1C1CCCC1`: the Potency entry in assay [2], in [4], in assay [6] and in assay [7] was “inactive” each time. Moreover, the Potency in assay [3] is 2.96 µM (active); in [5] it was 0.935 µM (active).
With `O=C(O)C(O)Cc1ccc(O)c(O)c1` (stereo not given), the Potency in [2], in [4] and in [15] was 23.5 µM (active) throughout. The Potency result in assay [3], in [5], in assay [6], in [8], in [9] and in assay [10] was “inactive” throughout. In assay [12], the Potency entry is “inactive”.
In the case of `C[C@H](NC(=O)c1sccc1OCc1ccc(Cl)cc1)c1ccccc1`, the Potency is 20.9 µM (active) in assay [1], 26.4 µM (active) in assay [13] and 16.6 µM (active) in [11]. Also, the Potency entry in [5], in assay [6], in assay [7] and in assay [12] was “inactive” in each case.
As to `CC[C@H]1OC(=O)[C@H](C)C(=O)[C@H](C)[C@@H](O[C@H]2O[C@H](C)C[C@H](N(C)C)[C@@H]2O)[C@](C)(OC)C[C@@H](C)C(=O)[C@H](C)[C@H]2N(CCCCn3cnc(-c4cccnc4)c3)C(=O)O[C@]12C`, the Potency result in assay [3], in assay [5], in assay [6], in assay [16], in assay [8] and in assay [9] was “inactive” each time. The Potency entry in assay [11] and in assay [12] was “inactive” throughout. Moreover, the Potency in [7] was 3.72 µM (active); in assay [10], 13.2 µM (active).
As to `O=c1cc(-c2ccccc2)oc2cc(O)c(O)c(O)c12`, the Potency result in [2], in assay [5], in [6] and in [7] was “inactive” throughout. In addition, the Potency in assay [10] and in assay [11] was 20.9 µM (active) in each case.
Turning to `COc1ccc(-n2c(C)c([N+](=O)[O-])c3ccc(O)cc32)cc1`, the Potency entry in assay [6], in assay [7], in assay [16], in [8] and in assay [10] was “inactive” in each case. Besides, in assay [11], the Potency was 26.4 µM (active).
As for `COc1ccc(-c2coc3cc(O)ccc3c2=O)cc1`, the Potency result in [2], in assay [4], in [5], in assay [17], in assay [8] and in assay [9] was “inactive” in each case. Also, the Potency entry in assay [10], in [11] and in assay [12] was “inactive” in each case.
In the case of `CO[C@H]1C[C@@H]2CC[C@@H](C)[C@@](O)(O2)C(=O)C(=O)N2CCCC[C@@H]2C(=O)O[C@H]([C@H](C)C[C@@H]2CC[C@H](OP(C)(C)=O)[C@H](OC)C2)CC(=O)[C@H](C)C=C(C)[C@@H](O)[C@@H](OC)C(=O)[C@H](C)C[C@H](C)C=CC=CC=C1C`, the Potency in assay [10] was 18.7 µM (active); in [11], 20.9 µM (active).
